High-throughput results: PubChem BioAssay, several laboratories
This is a sample that favours compounds with a hit; in the whole collection about 2.2% have one here.
PLCg1 inh: blocks human PLC-gamma1 enzyme activity; P19174; purified PLC-gamma1, fluorogenic substrate, fluorescence; inhibition, % at 12.2 µM; actives 0.84% (n = 370,000); AID 720700
Cardio protect: protects H9c2 cardiomyocytes from peroxide injury. actives 0.63% (n = 360,000). protection from H2O2 cell death, % at 20 µM. AID 588492. H2O2 injury protection, ATPLite, 2 h;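 active means compounds giving at least 50% protection of heart cells from peroxide-induced death in the single-dose screen, raw or plate-pattern-corrected value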;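 further: 0% = DMSO wells with peroxide and 100% = DMSO wells without peroxide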
FAS-TE inh: blocks the thioesterase domain of human fatty acid synthase. recombinant FAS-TE, OMFH fluorogenic substrate, fluorescence endpoint. inhibition, % at 15 µM. actives 0.67% (n = 360,000). AID 602261;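 active means compounds whose normalised, plate-corrected inhibition of enzyme fluorescence in the single-dose primary screen is 50% or more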;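 further: 0% = DMSO with enzyme and 100% = substrate without enzyme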
PLCb3 inh: blocks human PLC-beta3 enzyme activity. Q01970. Purified PLC-beta3, fluorogenic substrate, fluorescence. inhibition, % at 12.2 µM. actives 0.18% (n = 370,000). AID 720704; in the data active means inhibition above about 11%;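 further: 0% = median of compound wells on plate and 100% = full blocker control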
Target sequence (Q01970 whole entry, looked up): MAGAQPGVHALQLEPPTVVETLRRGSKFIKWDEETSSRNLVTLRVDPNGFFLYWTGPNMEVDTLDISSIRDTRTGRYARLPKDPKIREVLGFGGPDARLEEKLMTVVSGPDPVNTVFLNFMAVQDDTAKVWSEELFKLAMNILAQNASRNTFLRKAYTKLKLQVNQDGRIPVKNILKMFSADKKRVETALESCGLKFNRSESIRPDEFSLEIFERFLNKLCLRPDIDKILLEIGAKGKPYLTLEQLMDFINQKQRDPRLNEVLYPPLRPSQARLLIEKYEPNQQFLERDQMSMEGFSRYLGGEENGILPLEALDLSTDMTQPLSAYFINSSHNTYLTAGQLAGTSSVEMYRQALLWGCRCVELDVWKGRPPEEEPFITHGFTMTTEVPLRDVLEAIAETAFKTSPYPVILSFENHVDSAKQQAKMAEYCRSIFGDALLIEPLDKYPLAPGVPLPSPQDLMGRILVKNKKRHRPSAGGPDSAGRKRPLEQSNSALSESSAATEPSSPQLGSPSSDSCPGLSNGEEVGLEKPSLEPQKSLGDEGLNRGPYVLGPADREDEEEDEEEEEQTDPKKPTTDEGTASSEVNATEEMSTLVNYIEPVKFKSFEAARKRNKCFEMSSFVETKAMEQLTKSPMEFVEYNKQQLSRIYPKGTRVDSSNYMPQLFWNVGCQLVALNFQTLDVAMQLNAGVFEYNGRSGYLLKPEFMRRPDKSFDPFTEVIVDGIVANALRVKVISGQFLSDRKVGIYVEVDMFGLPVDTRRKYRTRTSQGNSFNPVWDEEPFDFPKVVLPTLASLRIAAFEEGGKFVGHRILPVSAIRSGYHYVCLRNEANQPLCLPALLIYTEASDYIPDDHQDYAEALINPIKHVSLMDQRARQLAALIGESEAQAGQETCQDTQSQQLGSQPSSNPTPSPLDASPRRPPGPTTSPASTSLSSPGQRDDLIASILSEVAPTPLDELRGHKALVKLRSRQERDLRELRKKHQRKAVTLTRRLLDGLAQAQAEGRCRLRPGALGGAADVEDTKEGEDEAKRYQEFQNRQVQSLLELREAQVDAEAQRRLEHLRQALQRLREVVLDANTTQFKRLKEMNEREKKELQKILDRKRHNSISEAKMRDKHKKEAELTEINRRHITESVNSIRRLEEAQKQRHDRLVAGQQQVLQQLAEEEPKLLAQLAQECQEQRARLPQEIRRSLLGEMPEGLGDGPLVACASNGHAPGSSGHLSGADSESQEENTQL
PLCgamma1 ctr: inhibits human PLC-gamma1 in PLC-beta3 counter-screen; shares compounds with PLCg1 inh; purified PLC-gamma1, fluorogenic substrate, fluorescence; inhibition, % at 12.3 µM; actives 3.1% (n = 3,300)
PLCb3 confirm: human PLC-beta3 inhibition, confirmation; shares compounds with PLCg1 inh; purified PLC-beta3, fluorogenic substrate fluorescence; inhibition, % at 12.3 µM; actives 1% (n = 3,300); in the data active means inhibition above about 11%
The depositor's hits bear a star; i = inactive; x = no result given. Unless noted, no stated cut-off is given here; in the data, active means inhibition above about 9.5%; inactive means the rest.

SMILES	PLCg1 inh	Cardio protect	FAS-TE inh	PLCb3 inh	PLCgamma1 ctr	PLCb3 confirm
Cc1ccc(NC(=S)NC(=O)C2CCCCC2)c(Br)c1	15.7*	-12.7	29.3	15.4*	0.9	1.3
Cc1cccc(C(=O)N2CCN(c3ccc([N+](=O)[O-])c(NCc4ccco4)c3)CC2)c1	9.5*	13.5	14.3	-1.6	-1.7	-1.4
Cc1ccc(CNS(=O)(=O)c2ccc([N+](=O)[O-])cc2)cc1	12.2*	3.7	11.8	-3.2	3.9	2.6
CCC(C)[C@H]1CNCCN1CCc1cccc2ccccc12 (stereo partly specified)	10.7*	3.6	-7.9	7.7	-4.7	-0.1
Cn1c(=O)c2c(ncn2CCC(=O)N/N=C/c2ccccc2)n(C)c1=O	10.8*	5.6	-2.4	10.8*	-4.8	-0.8
O=C(COc1ccccc1)NS(=O)(=O)c1ccccc1	10.0*	1.0	-2.5	-0.8	-6.8	-1.0
Cc1ccc(C)c(N(Cc2ccccc2F)S(C)(=O)=O)c1	10.4*	-1.4	4.5	-0.2	-1.4	1.2
C/C(=N\N=C1\NC(=O)CS1)c1cccs1	13.1*	6.8	-5.9	6.3	1.6	3.0
COc1ccc(/C(O)=C2/C(=O)C(=O)N(CC3CCCO3)C2c2cccc(O)c2)cc1 (stereo unspecified)	9.6*	6.2	-3.8	-0.7	-2.0	-7.4
Cc1cc(=O)n2nc(N3CCCC(C(=O)NCc4ccccc4Br)C3)sc2n1 (stereo unspecified)	12.5*	-1.9	-2.9	-6.6	-3.1	1.2
CCOCCn1ccc2c(OCC(=O)Nc3ccc(OC)cc3OC)cccc2c1=O	2.3	11.5	7.1	3.2	x	x
COc1cc(OC)c(S(=O)(=O)Nc2ccccc2N2CCOCC2)cc1NC(C)=O	4.0	0.6	-6.3	0.9	x	x
Cc1ccc(-c2nn(-c3ccccc3)cc2C=C2SC(=S)N(CCS(=O)(=O)O)C2=O)cc1	-14.6	3.0	0.0	-4.6	x	x
CCCCOCC1CN(CCCC)S(=O)(=O)c2c(cccc2N(C)S(=O)(=O)c2ccc(C)cc2)O1 (stereo unspecified)	2.9	x	x	3.4	x	x
O=C(Nc1c(-c2ccc(C(F)(F)F)cc2)nc2ncccn12)c1ccc(F)cc1	-46.6	x	x	-61.1	x	x
O=C(NCc1ccc(F)cc1)C(c1ccc(Cl)cc1)N(C(=O)c1csnn1)C1CC1 (stereo unspecified)	2.5	11.3	17.5	-2.5	x	x
Cc1c(C)n(C(=O)CSc2nncn2C)c2ccccc12	6.9	0.6	-1.6	1.8	x	x
O=C(/C=C/c1cccc([N+](=O)[O-])c1)NCc1ccccc1	0.8	-5.6	43.9	-0.1	x	x
Cc1ccccc1N(C)C(=O)CN1CCN(c2nc(-c3ccccc3)cs2)CC1	-0.6	x	x	-0.5	x	x
Cc1cccc(-n2cc(CN(C)Cc3nccn3C)c(-c3cccc(F)c3)n2)c1	11.1*	-6.9	35.1	4.3	-3.8	-1.4
O=S1(=O)N[C@@H](Cc2ccccc2)COc2cc(N3CCOCC3)ccc21	0.1	x	x	3.8	x	x
CCCNC(=O)C(Cc1cccc(Cl)c1)NC(=O)c1ccccc1 (stereo unspecified)	5.1	5.2	-4.4	13.9*	-1.5	2.2
O=C(CSc1n[nH]c(=O)n1-c1ccccc1)Nc1ccccc1	15.4*	6.4	-1.1	8.9	-10.2	-3.5
CC1CCCN(c2nc3c(c(=O)n(C)c(=O)n3C)n2CCSc2nc3ccccc3o2)C1 (stereo unspecified)	10.5*	12.0	7.5	-0.2	-3.8	-1.4
CN(Cc1nc2ccccc2[nH]1)C(=O)C1CCC(=O)N(C2CCCC2)C1 (stereo unspecified)	9.8*	-2.2	-7.0	-2.4	-1.4	1.6
SMILES	PLCg1 inh	Cardio protect	FAS-TE inh	PLCb3 inh	PLCgamma1 ctr	PLCb3 confirm
Cc1ccc(OCc2nnc(N)s2)cc1	-0.2	-0.2	-1.4	-2.1	x	x
O=C(O)c1ccc(N2CCCCCC2)c(N2C(=O)c3ccccc3C2=O)c1	13.9*	11.7	-8.7	5.7	-5.7	-5.5
Cc1cccc(NC(=O)CNC(=O)COC(=O)C2CC2C)c1C (stereo unspecified)	-1.6	3.3	-8.1	-6.5	x	x
CCOCCCn1c(=NC(=O)c2cccnc2)c(C(=O)OCC)cc2c(=O)n3ccccc3nc21	i	34.1	31.6	i	x	x
CC(C)Nc1nc(NC(C)C)nc(N(C)n2cnnc2)n1	9.9*	-6.6	-9.9	4.5	-4.5	-2.6
C[C@H]1[C@@H](OC(=O)NC2CCC2)CC[C@@]23CCCN2C(=O)CCC[C@@H]13	-1.1	x	x	0.0	x	x
C#CCNC(=O)C[C@H]1C[C@@]2(C(=O)OC)C(=C[C@H](C(C)C)O[C@@H]2C2CC2)N(Cc2cccc3ccccc23)C1=O	9.5*	x	x	-0.6	-7.4	-1.5
CC(=O)NC(CCS(C)(=O)=O)C(=O)Nc1cc(C)on1 (stereo unspecified)	10.5*	0.1	-8.8	5.3	-36.9	0.7
Cn1c(=O)c2nc(SCCO)n(C)c2n(C)c1=O	2.5	-2.3	-4.2	-0.9	x	x
Nc1nnc(COc2ccccc2)s1	10.9*	6.2	-4.9	0.7	-4.9	0.0
CN1CCN(c2ccc(CNC[C@H]3O[C@@H](n4cnc5c(=O)[nH]c(N)nc54)[C@H](O)[C@@H]3O)c(F)c2)CC1	9.8*	-0.5	-2.1	1.9	-8.7	-5.8
CC(C)(C)c1cc(CN2CCC(O)CC2)cc(C(C)(C)C)c1O	10.7*	5.8	-3.5	1.7	-3.7	-22.2
CSCC[C@H](NC(=O)CCn1nnc2ccccc2c1=O)C(=O)O	10.5*	-0.8	-9.3	12.4*	6.2	7.9
COCc1cc(N2CCN(C(=O)OC(C)(C)C)C[C@@H]2C)ccc1N1CC[C@H](O)C1	-10.4	x	x	-13.9	x	x
Cc1cc(C(=O)NNC(=S)NCC(C)C)cs1	-0.2	-1.5	-17.4	13.4*	-4.5	13.9*
CC1CCCN(c2nc3c(c(=O)[nH]c(=O)n3C)n2CCSc2nc3ccccc3o2)C1 (stereo unspecified)	1.5	-2.1	-1.0	3.4	x	x
O=[N+]([O-])c1ccc(CSc2nc3ncc(Br)cc3[nH]2)cc1	11.3*	2.3	7.6	0.3	-2.9	0.0
COc1ccc(S(=O)(=O)N(C)Cc2ccc3c(c2)OCCO3)cc1	2.5	-4.3	23.1	-7.4	x	x
CC1C(=O)Nc2ccccc2N1C(=O)c1cccc(C(F)(F)F)c1 (stereo unspecified)	12.7*	0.1	-4.2	-2.6	-3.7	1.1
Cc1nn(C)c(Cl)c1CN1CCCC(CCC(=O)NCc2ccccc2F)C1 (stereo unspecified)	-0.5	-3.8	-2.7	-1.7	x	x
Cn1c(=O)oc2cc(S(=O)(=O)N3CCN(c4ccccc4)CC3)ccc21	10.6*	-0.7	-18.9	3.9	6.8	2.5
COc1ccc(C(=O)C2(C(=O)NC3CCCC3)CC(c3ccccc3C(F)(F)F)=NO2)cc1 (stereo unspecified)	-0.6	x	x	-0.4	x	x
COc1ccccc1NC(=O)COc1ccc(/C=N/NC(=O)CSCc2ccc(Cl)cc2)cc1	9.5*	-11.2	16.6	10.1	3.1	4.5
CN1CC[C@]2(CCN3CCc4c(oc5ccccc45)[C@@H]3C2)N(C)C1=O	-33.5	-3.8	2.8	25.1*	-15.0	-14.4
COc1ccc(NC(=O)c2cc(-c3cc(Cl)ccc3OC)n[nH]2)c(OC)c1	12.3*	41.1	17.3	4.7	-7.6	-9.3
O=C(N/N=C/c1ccncc1)c1cc(C2CC2)nc2ccccc12	x	0.0	-4.0	x	x	x
